In PubChem BioAssay (Tox21):
Records with an inconclusive call do not appear. Calls of active or inactive are those of the source. Unless noted, calls come from the whole dose curve; as a rule, active = well fitted curve in the direction sought with a large enough effect in the repeat runs; inconclusive = weak or mixed curves; inactive = no such curve, though single readings can be large; an effect the other way counts as inactive or inconclusive.

How the values were obtained:
[1] = qHTS assay to identify small molecule antagonists of the retinoid-related orphan receptor gamma (ROR-gamma) signaling pathway - cell viability counter screen (AID 1159520); note: nearly all actives have a fitted effect of over 50% in size; note: potency is the fitted concentration of half-maximal effect; for activity, negative = cytotoxicity: % is set by controls: 0 for no effect and ±100 for the full control effect
Summary of the method: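 Tet-on ROR gamma CHO cells were given compounds for 2 hr, then doxycycline hyclate at 1 uM final, and incubated 16 hr at 37 C. Viability was measured as ATP content by CellTiter-Glo luminescence.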

[2] = target: Nuclear receptor ROR-gamma (Homo sapiens) (UniProt P51449); assay: qHTS assay to identify small molecule antagonists of the retinoid-related orphan receptor gamma (ROR-gamma) signaling pathway (AID 1159521; note: nearly all actives have a fitted effect of over 50% in size; note: potency is the fitted concentration of half-maximal effect;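 for activity change, negative = inhibition: CHO cells with doxycycline inducible ROR-gamma driving an RORE luciferase reporter; top concentration of the series differs between compounds; % is set by controls: 0 for no effect and ±100 for the full control effect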)
Summary of the method: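 Test compounds were applied to Tet-on RORγ CHO cells 2 h ahead of doxycycline hyclate (1 uM final). Luciferase reporter activity was quantified by luminescence after 16 h at 37 C and 5% CO2.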

[3] = qHTS assay to identify small molecule agonists of the AP-1 signaling pathway - cell viability counter screen (AID 1159525; calls by dose curve; note: nearly all actives have a fitted effect of over 55% in size)
Summary of the method: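 AP-1-bla ME-180 cells in Opti-MEM with 0.5% dialyzed FBS, compound exposure 5 h at 37 C in 15-point titration. Viability read in the same wells as ATP content by CellTiter-Glo luminescence, normalised to tetra-n-octylammonium bromide and DMSO controls.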

[4] = qHTS assay to identify small molecule agonists of the AP-1 signaling pathway (AID 1159526; calls by dose curve; note: % is set by controls: 0 for no effect and ±100 for the full control effect)
[5] = target: Retinoic acid receptor RXR-alpha (Homo sapiens) (UniProt P19793); assay: qHTS assay to identify small molecule agonists of the RXR signaling pathway (AID 1159527; calls by dose curve; note: nearly all actives have a fitted effect of over 35% in size; note: potency is the fitted concentration of half-maximal effect)
Sequence of Retinoic acid receptor RXR-alpha (Homo sapiens) (P19793 whole entry, looked up): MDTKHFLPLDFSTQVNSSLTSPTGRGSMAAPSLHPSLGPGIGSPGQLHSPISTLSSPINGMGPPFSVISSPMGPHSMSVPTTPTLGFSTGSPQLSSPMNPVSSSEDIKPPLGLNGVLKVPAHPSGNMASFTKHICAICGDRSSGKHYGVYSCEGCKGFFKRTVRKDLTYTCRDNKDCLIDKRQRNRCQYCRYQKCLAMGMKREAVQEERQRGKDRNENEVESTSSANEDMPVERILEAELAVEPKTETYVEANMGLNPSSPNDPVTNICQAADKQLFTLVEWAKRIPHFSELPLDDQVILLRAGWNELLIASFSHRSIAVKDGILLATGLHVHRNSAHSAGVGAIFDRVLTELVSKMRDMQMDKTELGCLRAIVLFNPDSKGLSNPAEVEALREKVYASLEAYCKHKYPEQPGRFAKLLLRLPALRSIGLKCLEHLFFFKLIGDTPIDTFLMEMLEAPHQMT
Summary of the method: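 Using 9-cis retinoic acid as the reference agonist, chemicals were tested in HEK 293T cells […] for 16 hr; substrate loading lasted 2 hr at room temperature.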

[6] = qHTS assay to identify small molecule agonists of the RXR signaling pathway - cell viability counter screen (AID 1159529); note: nearly all actives have a fitted effect of over 50% in size; note: potency is the fitted concentration of half-maximal effect
Summary of the method: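 Compounds dissolved in DMSO were pinned onto HEK 293T cells carrying a beta-lactamase reporter under RXR-alpha control and incubated 16 hr. Cytotoxicity was then quantified by CellTiter-Glo luminescence.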

[7] = qHTS assay to identify small molecule antagonists of the retinoid acid receptor (RAR) signaling pathway - cell viability counter screen (AID 1159551); note: % is set by controls: 0 for no effect and ±100 for the full control effect; nearly all actives have a fitted effect of over 35% in size
Summary of the method: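 C3RL4 cells were seeded overnight at 37 C, then treated with compounds plus 1 uM (final) retinol for 6 h at 37 C. Viability was read as ATP by CellTiter-Glo luminescence after 30 min at room temperature.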

[8] = qHTS assay to identify small molecule antagonists of the retinoic acid receptor (RAR) signaling pathway (AID 1159552; note: nearly all actives have a fitted effect of over 50% in size; note: potency is the fitted concentration of half-maximal effect)
Summary of the method: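 Test chemicals and DMSO controls were pin-transferred onto C3RL4 cells a day after seeding; retinol (1 uM final) followed at once. Luminescent reporter output was quantified after 6 hr of co-incubation and 30 min with detection reagent.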

[9] = qHTS assay to identify small molecule agonists of the retinoic acid receptor (RAR) signaling pathway (AID 1159553); note: % is set by controls: 0 for no effect and ±100 for the full control effect
Summary of the method: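 C3RL4 cells carrying a RARE luciferase reporter were plated overnight at 37 C, then exposed to compounds in DMSO for 6 hr at 37 C and 5% CO2. Luminescence was read 30 min after luciferase reagent addition at room temperature.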

O=C(O)CN(CCCN(CC(=O)O)CC(=O)O)CC(=O)O
inactive: activity, negative = cytotoxicity [1] 3.4% [at 19 µM] | activity change, negative = inhibition [2] -18.7% [at 19 µM] | viability change, negative = cytotoxic [3] -3.53% [at 15.8 µM] | activation [4] 3.51% [at 15.8 µM] | activation [5] 0.262% [at 15.8 µM] | activity change, negative = cytotoxicity [6] -1.37% [at 15.8 µM] | activity change, negative = cytotoxicity [7] 0.537% [at 19 µM]

Cn1ccnc1
inactive: Potency [1] | Potency [2] | Potency [3] | Potency [4] | Potency [5] | Potency [6] | Potency [7]

Nc1ccc(F)c([N+](=O)[O-])c1
inactive: Potency [1] | Potency [2] | Potency [3] | Potency [4] | Potency [5] | Potency [6] | Potency [7]

[Cl][Sc]([Cl])[Cl]
inactive: Potency [1] | Potency [2] | Potency [3] | Potency [4] | Potency [5] | Potency [6] | Potency [7]

O=[N+]([O-])c1ccc(CO)cc1
inactive: Potency [1] | Potency [2] | Potency [3] | Potency [4] | Potency [5] | Potency [6] | Potency [7] | Potency [8]

CCOC(=O)[C@H](C)O
inactive: Potency [1] | Potency [2] | Potency [3] | Potency [4] | Potency [5] | Potency [7] | Potency [8]

SC1CCCCC1
inactive: Potency [1] | Potency [2] | Potency [3] | Potency [4] | Potency [5] | Potency [6] | Potency [7]

CC(CC(C)(C)C)CC(C)(C)CC(C)(C)C (stereo not given)
inactive: Potency [1] | Potency [2] | Potency [3] | Potency [4] | Potency [6] | Potency [7]

Cc1cccc(C)c1C
inactive: Potency [1] | Potency [2] | Potency [3] | Potency [4] | Potency [5] | Potency [6] | Potency [7]

CC(C)=CCC[C@H](C)CC=O
inactive: Potency [1] | Potency [2] | Potency [3] | Potency [4] | Potency [5] | Potency [6] | Potency [7]

CC(C=O)c1ccccc1 (stereo not given)
inactive: Potency [1] | Potency [2] | Potency [3] | Potency [4] | Potency [5] | Potency [6] | Potency [7] | Potency [8]

CSc1ccc(O)cc1C
active: Potency [2] 43.3 µM
inactive: Potency [1]

O=c1[nH]cccc1O
inactive: Potency [1] | Potency [2] | Potency [3] | Potency [4] | Potency [5] | Potency [6] | Potency [7] | Potency [8]

CC1CCC(C(C)(C)O)CC1 (stereo not given)
inactive: Potency [1] | Potency [2] | Potency [3] | Potency [4] | Potency [5] | Potency [6] | Potency [7]

Cc1ccc2n[nH]nc2c1
inactive: Potency [1] | Potency [2] | Potency [3] | Potency [4] | Potency [5] | Potency [6]

O=C1c2ccccc2C(=O)c2c(Cl)cccc21
inactive: Potency [1] | Potency [2] | Potency [3] | Potency [4] | Potency [5] | Potency [7] | Potency [8]

CC/C=C(\C)C=O
inactive: Potency [1] | Potency [2] | Potency [3] | Potency [4] | Potency [5] | Potency [6] | Potency [7]

Cc1ccc2sc3cccc(C)c3c2c1
inactive: Potency [1] | Potency [2] | Potency [3] | Potency [4] | Potency [5] | Potency [7]

Nc1cc([N+](=O)[O-])cc(Cl)c1O
inactive: Potency [1] | Potency [2] | Potency [3] | Potency [4] | Potency [5] | Potency [6] | Potency [7] | Potency [8]

O=c1cc[nH]cc1
inactive: Potency [1] | Potency [2] | Potency [3] | Potency [4] | Potency [6] | Potency [7]

C=CC(=O)OCCOC1C2CCC1C1CC=CC12 (stereo not given)
inactive: activity, negative = cytotoxicity [1] 1.32% [at 19 µM] | activity change, negative = inhibition [2] 0.993% [at 19 µM] | viability change, negative = cytotoxic [3] -20.2% [at 15.8 µM] | activation [4] -3.6% [at 15.8 µM] | activity change, negative = cytotoxicity [6] -24% [at 15.8 µM] | activity change, negative = cytotoxicity [7] -0.0183% [at 19 µM]

CCN(CCC#N)c1ccc(N=Nc2ccc([N+](=O)[O-])cc2)cc1
inactive: Potency [1] | Potency [2] | Potency [3] | Potency [4] | Potency [5] | Potency [6] | Potency [8]

CCC(=O)OC/C=C(\C)CCC=C(C)C
inactive: Potency [1] | Potency [2] | Potency [3] | Potency [4] | Potency [5] | Potency [6] | Potency [7]

O=C1CCC(=O)N1
inactive: Potency [1] | Potency [2] | Potency [3] | Potency [4] | Potency [5] | Potency [6] | Potency [7]

C/C(=C\c1ccc(C(=O)O)cc1)c1ccc2c(c1)C(C)(C)CCC2(C)C
inactive: Potency [1] | Potency [2] | Potency [3] | Potency [4] | Potency [6] | Potency [7]
active: Potency [5] 0.952 µM

C=Cc1ccncc1
inactive: Potency [1] | Potency [2] | Potency [3] | Potency [4] | Potency [5] | Potency [6] | Potency [7] | Potency [8]

Brc1cc(Br)cc(Br)c1
inactive: Potency [1] | Potency [2] | Potency [3] | Potency [4] | Potency [6] | Potency [7]

CC1(C)[C@H](C(=O)OCc2cccc(Oc3ccccc3)c2)[C@@H]1C=C(Cl)Cl
inactive: Potency [1] | Potency [2] | Potency [3] | Potency [4] | Potency [5] | Potency [6] | Potency [7]

C/C(=N\[Si](C)(C)C)O[Si](C)(C)C
inactive: Potency [1] | Potency [2] | Potency [3] | Potency [4] | Potency [5] | Potency [6] | Potency [7]

NC(=O)c1ccccc1Cl
inactive: Potency [1] | Potency [2] | Potency [3] | Potency [4] | Potency [5] | Potency [6] | Potency [7]

O=C1OCc2ccccc21
inactive: Potency [1] | Potency [2] | Potency [3] | Potency [4] | Potency [5] | Potency [6] | Potency [7]

C1=CCCC1
inactive: Potency [1] | Potency [2] | Potency [3] | Potency [4] | Potency [5] | Potency [6] | Potency [7] | Potency [8]

COc1c(Br)cc(Br)c(C)c1Br
inactive: Potency [1] | Potency [2] | Potency [3] | Potency [4] | Potency [5] | Potency [6] | Potency [7]

COc1cc(OC)nc(NC(=O)NS(=O)(=O)Nc2ccccc2C(=O)N(C)C)n1
inactive: Potency [1] | Potency [2] | Potency [3] | Potency [4] | Potency [5] | Potency [6] | Potency [7]

CC(C)(C)c1cc(CCC(=O)OCCSCCOC(=O)CCc2cc(C(C)(C)C)c(O)c(C(C)(C)C)c2)cc(C(C)(C)C)c1O
inactive: Potency [1] | Potency [2] | Potency [3] | Potency [4] | Potency [5] | Potency [6] | Potency [7]

C/C=C/C(=O)C1=C(C)C=CCC1(C)C
inactive: Potency [1] | Potency [2] | Potency [3] | Potency [4] | Potency [5] | Potency [6] | Potency [7]

Clc1ccc2c(Cl)ccnc2c1
inactive: Potency [1] | Potency [2] | Potency [3] | Potency [4] | Potency [5] | Potency [6] | Potency [7] | Potency [8]

NCc1cccc(C2CCN(C(=O)c3ccc(C#Cc4ccccc4F)o3)CC2)c1
inactive: Potency [9]

Cc1cccc2c1ccc1ccccc12
inactive: Potency [1] | Potency [2] | Potency [4] | Potency [5] | Potency [6] | Potency [7] | Potency [8]

Oc1ccc(Cl)cc1C1CCCC1
inactive: Potency [1] | Potency [2] | Potency [7] | Potency [9]
active: Potency [5] 11 µM

Nc1cccnc1N
inactive: Potency [1] | Potency [2] | Potency [4] | Potency [5] | Potency [6] | Potency [7] | Potency [8]

C[C@H]1O[C@@H](O[C@H]2CC[C@@]3(C)[C@H](CC[C@@H]4[C@@H]3C[C@@H](O)[C@]3(C)[C@@H](C5=CC(=O)OC5)CC[C@]43O)C2)C[C@H](O)[C@@H]1O[C@H]1C[C@H](O)[C@H](O[C@H]2C[C@H](O)[C@H](O[C@@H]3O[C@H](CO)[C@@H](O)[C@H](O)[C@H]3O)[C@@H](C)O2)[C@@H](C)O1
inactive: Potency [1] | Potency [2] | Potency [4] | Potency [7] | Potency [8] | Potency [9]

C=COCCCC
inactive: Potency [1] | Potency [2] | Potency [4] | Potency [6] | Potency [7] | Potency [8]

CCCCCCCCSCc1cc(C)c(O)c(CSCCCCCCCC)c1
inactive: Potency [1] | Potency [7]
active: Potency [2] 61.1 µM

CCOc1nc(F)cc2nc(S(=O)(=O)Nc3c(Cl)cccc3C(=O)OC)nn12
inactive: Potency [1] | Potency [2] | Potency [4] | Potency [5] | Potency [6] | Potency [7] | Potency [8]

O=C1OC(O)C(C(Cl)Cl)=C1Cl (stereo not given)
inactive: Potency [7]
active: Potency [1] 7.07 µM | Potency [2] 14.1 µM

N#Cc1ccc(C/C(=N/NC(=O)Nc2ccc(OC(F)(F)F)cc2)c2cccc(C(F)(F)F)c2)cc1
inactive: Potency [1] | Potency [2] | Potency [7]

C=CC(C)(C)O
inactive: Potency [1] | Potency [2] | Potency [4] | Potency [5] | Potency [6] | Potency [7]

Oc1ccc(C2(c3ccc(O)c(C4CCCCC4)c3)CCCCC2)cc1C1CCCCC1
active: Potency [1] 24.3 µM | Potency [2] 17.2 µM | Potency [6] 19.5 µM | Potency [8] 27.3 µM

[Cl][Dy]([Cl])[Cl]
inactive: Potency [1] | Potency [2] | Potency [6] | Potency [7]

CC(=O)CC(N)=O
inactive: Potency [1] | Potency [2] | Potency [4] | Potency [5] | Potency [6] | Potency [7] | Potency [8]

Nc1ccc2c(S(=O)(=O)O)cccc2c1S(=O)(=O)O
inactive: Potency [1] | Potency [2] | Potency [5] | Potency [6] | Potency [7] | Potency [8]

CCCCCCCCCCCCS(=O)(=O)Cl
inactive: activity, negative = cytotoxicity [1] -7.74% [at 19 µM] | activity change, negative = inhibition [2] 0.574% [at 19 µM] | activation [4] -7.42% [at 15.8 µM] | activation [5] -13.1% [at 15.8 µM] | activity change, negative = cytotoxicity [7] 0.197% [at 19 µM] | activity, negative = inhibition [8] -0.011% [at 19 µM]

O=C(CCN1CCC(c2ccccc2)C1)c1ccc2c(c1)OCCO2 (stereo not given)
active: Potency [1] 26.6 µM | Potency [2] 33.5 µM
inactive: Potency [3] | Potency [7]
